Screens from PubChem BioAssay.
PG9 Ab binder – small molecules binding HIV-1 gp120 antibody PG9; 0.43% of 360,000 active; inhibition, % at 6.7 µM; TR-FRET gp120-PG9 antibody binding; AID 624416; in the data active = inhibition above about 8.5%
AI-2 QS mod – modulators of Vibrio harveyi AI-2 quorum sensing system | AID 2094 | activity change, % at 7.5 µM | 0.4% of 300,000 active | Vibrio harveyi JMH597 AI-2 luminescence/OD600 ratio, 9 h; hits give low values; strain lacks LuxN and CqsS sensors; 0 = neutral-control median; in the data active = activity change below about -75%, passing the limit was not always enough; inconclusive = no clear call, values can overlap the other calls;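 also: luminescence divided by OD600 gain over 9 h not by final OD600 alone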
SMARCA2 act – activators of SMARCA2 function; MG213 cells, MMTV-luciferase reporter, dexamethasone, overnight; activation, % at 9.1 µM; 1% of 370,000 active; AID 652017; in the data active = activation above about 7.8%
FXN GAA850 act – frataxin GAA850 promoter activation; activation, % at 6 µM; 0.56% of 360,000 active; HEK293 lucGAA850 FXN promoter luciferase reporter, 24 h; percent of 10 µM SAHA response;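 active = activation above the average of all compounds screened plus 3 SD, cutoff fixed separately per campaign, cut at about 7.5% in these data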
HSP90 refold inh – HSP90 refolding inhibition in rabbit reticulocyte lysate | luciferase refolding luminescence, 3 h | inhibition, % at 5.6 µM | 0.91% of 290,000 active;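 active = inhibition above the screen-wide mean plus 3 SD, computed separately per campaign, cut at about 16% in these data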;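 also: inhibitors lower the luminescence because luciferase stays unfolded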
HSF1 inhib – HSF1 inhibition. NIH3T3-HGL HSE-luciferase, MG132-induced, luminescence 8 h; hits give low values. activity change, negative = inhibition, % at 7.5 µM (by protocol). AID 2098. 0.77% of 300,000 active;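 active = more than half of replicate wells show activity change below -50%, luminescence cut by over half; inconclusive = some wells, but at most half, below -50%; inactive = no replicate well below -50%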;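 also: luciferase reports HSF-1 transcriptional activity via heat shock element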
HSP90 confirm – HSP90 inhibition, confirmation assay; rabbit reticulocyte lysate, luciferase refolding luminescence, 3 h; 64% of 2,300 active; shares compounds with HSP90 refold inh; AID 1846; inhibition, % at 5.9 µM; in the data active = inhibition above about 18%
FLuc counter – counter-screen for HSP90 inhibitors: inhibitors of firefly luciferase; purified native firefly luciferase, luminescence; shares compounds with HSP90 refold inh; inhibition, % at 5.9 µM; 48% of 2,300 active;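 active = inhibition above the mean inhibition of all tested sample wells plus 3 SD, cut at about 10% in these data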
Target sequence (P08659 whole entry, looked up): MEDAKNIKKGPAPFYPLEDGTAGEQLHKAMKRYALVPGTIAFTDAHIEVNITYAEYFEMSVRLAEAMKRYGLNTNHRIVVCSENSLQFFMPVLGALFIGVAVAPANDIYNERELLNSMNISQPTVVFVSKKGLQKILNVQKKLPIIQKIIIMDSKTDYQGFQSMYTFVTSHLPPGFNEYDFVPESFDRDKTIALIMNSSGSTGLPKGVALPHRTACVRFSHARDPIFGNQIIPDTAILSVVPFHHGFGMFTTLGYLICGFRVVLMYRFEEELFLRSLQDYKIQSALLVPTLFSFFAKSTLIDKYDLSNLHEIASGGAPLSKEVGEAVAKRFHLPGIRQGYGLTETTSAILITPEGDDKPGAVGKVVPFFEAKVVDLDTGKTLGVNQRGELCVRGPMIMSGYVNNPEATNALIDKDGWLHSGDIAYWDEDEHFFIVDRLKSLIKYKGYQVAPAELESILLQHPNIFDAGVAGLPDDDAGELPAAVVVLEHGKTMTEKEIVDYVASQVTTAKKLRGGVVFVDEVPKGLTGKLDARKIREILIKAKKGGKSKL
Each line names hits and unclear results; the compound was inactive in the other large screens (follow-up assays come after a bar, where shown). The list is not random: actives were taken first. Their share in the collection is about 3.4%.

COC(=O)c1ccc(NC(=O)c2sc3nc(-c4ccccc4)cn3c2C)cc1	HSP90 refold inh 21 | HSP90 confirm 18 | FLuc counter inactive
O=C(O)c1cccc(-c2nc3ccccc3[nH]2)c1	HSP90 refold inh 73 | HSP90 confirm 80 | FLuc counter 60
COc1ccc2c(c1)[nH]c1c(=O)n(CCN(C)C)cnc12	none
COC(=O)[C@]12C[C@H](CC(=O)NCc3cccs3)C(=O)N(Cc3ccc4c(c3)OCO4)C1=C[C@H](C(C)(C)C)O[C@@H]2C	none (no result: AI-2 QS mod, FXN GAA850 act, HSP90 refold inh, HSF1 inhib)
O=C(OCc1cn(Cc2cccc(Cl)c2)nn1)N1CCOCC1	none (no result: PG9 Ab binder, AI-2 QS mod, FXN GAA850 act, HSP90 refold inh, HSF1 inhib)
CC(=O)N1c2ccccc2C(C)=NCC1C(=O)NC1CCCCC1 (stereo unspecified)	none (no result: PG9 Ab binder, AI-2 QS mod, FXN GAA850 act, HSP90 refold inh, HSF1 inhib)
O=c1[nH][nH]c(-c2ccccc2)c1-c1ccccc1	none (no result: AI-2 QS mod, HSP90 refold inh, HSF1 inhib)
O=C(Nc1cc2ccccc2oc1=O)c1ccccc1	HSP90 refold inh 25 | HSP90 confirm 86 | FLuc counter 74
O=C(O)c1ccc2nc(CO)[nH]c2c1	HSP90 refold inh 36 | HSP90 confirm 20 | FLuc counter inactive
Cc1cc(/C=c2/sc3nc4ccccc4n3c2=O)c(C)n1-c1ccccn1	HSP90 refold inh 60, HSF1 inhib -91 | HSP90 confirm 90 | FLuc counter 81
O=C(NCc1ccco1)C1CCCN(S(=O)(=O)Cc2ccccc2)C1 (stereo unspecified)	HSP90 refold inh 49 | HSP90 confirm inactive | FLuc counter inactive
C=CCOc1c(Br)cc(/C=N/Nc2ccc(C(=O)O)cc2)cc1OCC	HSP90 refold inh 20, HSF1 inhib -53 | HSP90 confirm 24 | FLuc counter 10
O=[N+]([O-])/C(=C\Nc1ccccc1)S(=O)(=O)c1ccccc1	HSP90 refold inh 18 | HSP90 confirm inactive | FLuc counter inactive
N#CC1=C(N)Oc2n[nH]c(-c3cccs3)c2C1c1ccsc1 (stereo unspecified)	HSP90 refold inh 21 | HSP90 confirm inactive | FLuc counter inactive
COCCn1c(C)cc(C(=O)COC(=O)c2ccc[nH]c2=O)c1C	HSP90 refold inh 31 | HSP90 confirm 45 | FLuc counter 54
COCCn1c(C)cc(C(=O)CSc2nc3ccccc3s2)c1C	HSP90 refold inh 28 (no result: HSF1 inhib) | HSP90 confirm 67 | FLuc counter 68
Cc1ccc(N=C2NC(=O)/C(=C/c3cccs3)S2)cc1C	none
Cc1cccc2cc(-c3nc4ccc(C(=O)O)cc4[nH]3)c(=O)oc12	HSP90 refold inh 21 (no result: PG9 Ab binder, SMARCA2 act) | HSP90 confirm inactive | FLuc counter 21
CCOC(=O)c1ccc(-c2ccc(C=O)o2)cc1	HSP90 refold inh 30 | HSP90 confirm 52 | FLuc counter inactive
CN(C)c1ccc(-c2nc3ccccn3c2/N=C/c2ccc(Br)cc2)cc1	HSP90 refold inh 18 | HSP90 confirm 35 | FLuc counter 19
CCNc1c([N+](=O)[O-])c(=O)oc2ccccc12	none
O=C(CNC(=O)c1cccc(Br)c1)N/N=C/c1cc(Br)cc(Br)c1O	none
CCC(=O)Nc1cc2nn(-c3ccc(C)cc3)nc2cc1C	HSP90 refold inh 51.4, HSF1 inhib -61.9 | HSP90 confirm 75.5 | FLuc counter 66.8
COc1cc(SC)ccc1C(=O)Nc1cccc(C)n1	none
CC(C)(C)C(=O)N1CCc2cc(-c3csc(N)n3)ccc21	HSP90 refold inh 57, HSF1 inhib inconclusive | HSP90 confirm 76 | FLuc counter 70
Cc1nn(C(C)(C)C)c(C)c1/C=N/OC(=O)Nc1ccc(Cl)c(Cl)c1	HSP90 refold inh 78, HSF1 inhib -95 | HSP90 confirm 86 | FLuc counter 85
COc1ccc(C(C(=O)NC2CCCCC2)N(C(=O)CCl)c2ccc(OC)cc2)cc1 (stereo unspecified)	none (no result: PG9 Ab binder, SMARCA2 act)
Oc1ccccc1Nc1nc(NCc2ccco2)c2ccccc2n1	HSP90 refold inh 28 | HSP90 confirm inactive | FLuc counter inactive
CCNC(=O)NC(=O)C(C)Sc1nc2ccccc2c(=O)n1-c1cccnc1 (stereo unspecified)	none
